Test results taken from PubChem BioAssay AID1456 (Vanderbilt High Throughput Screening Facility, 2008).
Among all 190,000 compounds or so, about 4,100 (2.2%) were called active. This is one part of a sample in which actives are shown more often than they occur. A number with no mark means an inactive call.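 Rule for the calls: active = thallium flux slope and its plate-corrected score both differing from the plate sample mean at a set confidence after two filtering rounds, in either direction; inactive = the rest.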

The compounds below were run against Solute carrier family 12 member 5 (Homo sapiens) (UniProt Q9H2X9) (assay: modulation of human KCC2 ion transport – cell-based, HEK293 KCC2, FluoZin-2 fluorescence, MLSMR, primary screen (AID 1456;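 note: slope of fluorescence scaled to starting intensity during 10 to 20 s after thallium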)). Conditions: KCC2 cells, thallium flux FluoZin-2 fluorescence; at 10 µM.
Chain of Solute carrier family 12 member 5 (Homo sapiens) (Q9H2X9 whole entry, looked up): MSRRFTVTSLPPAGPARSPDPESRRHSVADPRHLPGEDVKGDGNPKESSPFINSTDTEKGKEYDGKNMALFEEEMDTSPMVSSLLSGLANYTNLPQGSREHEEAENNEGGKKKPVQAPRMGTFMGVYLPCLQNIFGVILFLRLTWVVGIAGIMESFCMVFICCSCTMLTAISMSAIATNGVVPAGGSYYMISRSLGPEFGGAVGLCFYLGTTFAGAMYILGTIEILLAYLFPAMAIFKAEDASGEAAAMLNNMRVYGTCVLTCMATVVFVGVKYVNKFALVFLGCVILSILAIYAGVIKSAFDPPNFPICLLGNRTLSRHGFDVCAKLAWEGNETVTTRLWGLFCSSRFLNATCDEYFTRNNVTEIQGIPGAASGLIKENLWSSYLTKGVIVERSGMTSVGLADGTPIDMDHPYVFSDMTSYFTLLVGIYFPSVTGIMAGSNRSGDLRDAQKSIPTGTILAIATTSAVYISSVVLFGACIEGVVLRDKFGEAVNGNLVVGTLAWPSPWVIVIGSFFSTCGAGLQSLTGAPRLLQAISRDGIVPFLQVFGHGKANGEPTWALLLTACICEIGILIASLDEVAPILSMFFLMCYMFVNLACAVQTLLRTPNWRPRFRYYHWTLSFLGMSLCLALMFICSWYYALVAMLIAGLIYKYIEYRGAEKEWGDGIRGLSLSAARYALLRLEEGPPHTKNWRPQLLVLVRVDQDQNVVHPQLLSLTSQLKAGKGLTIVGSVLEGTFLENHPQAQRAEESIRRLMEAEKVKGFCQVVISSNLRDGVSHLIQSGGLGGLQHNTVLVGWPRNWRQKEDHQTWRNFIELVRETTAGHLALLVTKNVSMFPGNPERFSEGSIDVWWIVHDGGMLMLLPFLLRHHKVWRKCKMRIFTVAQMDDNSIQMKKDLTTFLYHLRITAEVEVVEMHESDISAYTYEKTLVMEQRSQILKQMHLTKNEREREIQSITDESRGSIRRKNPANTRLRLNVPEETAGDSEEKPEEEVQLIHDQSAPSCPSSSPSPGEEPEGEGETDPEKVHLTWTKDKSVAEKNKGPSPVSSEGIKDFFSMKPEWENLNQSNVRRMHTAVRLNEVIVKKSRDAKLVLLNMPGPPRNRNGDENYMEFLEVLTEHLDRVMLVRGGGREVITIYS

Structure (SMILES) | B-score of Tl+ flux slope (higher = more flux/activation; lower = inhibition)
CC(C)C[C@H](CO)Nc1nc(N(C)c2cccc(Cl)c2)c2ncn(C(C)C)c2n1 | -0.662
Nc1nc(Sc2ncccc2[N+](=O)[O-])n[nH]1 | -0.977
N#Cc1nc(COc2ccc(-c3ccccc3)cc2)oc1NCc1cccnc1 | -4.77 (active)
S=c1[nH]nc(-c2ccncc2)n1/N=C/c1ccccc1Cl | 1.47
Cc1cc(C(=O)CSc2nc(N)cc(=O)[nH]2)c(C)n1Cc1ccco1 | -0.287
N#Cc1nc(Cc2ccccc2)oc1NCCc1ccccc1 | -4.49 (active)
O=C(CCc1ccccc1)Nc1ncc([N+](=O)[O-])s1 | -3
Cc1[nH]n(-c2ccc(Cl)cc2)c(=O)c1/C=N/n1c(C)nc2ccccc2c1=O | 1.71
CCOC(=O)C1CCN(C(=O)Nc2cccc(OC)c2)CC1 | 0.26
COC(=O)CNC(=O)c1ccccc1[N+](=O)[O-] | 0.532
CCc1ccc2nc3sc(C(=O)Nc4nnc(CC)s4)c(N)c3cc2c1 | -4.25 (active)
O=C(O)c1ccccc1-c1ccccc1C(=O)Nc1cccc2ccccc12 | -0.144
O=C(N/N=C/c1coc2ccccc2c1=O)c1cc2ccccc2o1 | 5.52 (active)
Cc1nc2ccccc2n1CC(=O)N/N=C/c1cccs1 | 0.629
C/C(=N\NC(=S)Nc1ccc(C)cc1)c1cc2ccccc2o1 | 90.2 (active)
COC(=O)c1sccc1NC(=O)CC1C(=O)NCCN1C(=O)Nc1ccc(F)cc1F (stereo not drawn) | -0.52
COc1ccc(CCNC(=O)C(=O)NCC2CCNCC2)cc1OC | 0.52
CCCC(=O)Nc1nnc(-c2ccccc2)o1 | 1.22
COC(=O)c1cc(S(=O)(=O)N2CCC(C(N)=O)CC2)oc1C | 0.506
CSCCC(Nc1nc2ccccc2s1)C(=O)O (stereo not drawn) | 0.0417
S=C(NCCc1ccccc1)Nc1ccccc1 | -0.293
COC(=O)N(NC(=O)C(O)(C(C)C)C(C)C)c1ccccc1 | -1.84
COc1cccc(N2C(=O)CC(N3CCc4ccccc4C3)C2=O)c1 (stereo not drawn) | 0.0221
O=C(Nc1cccc(S(=O)(=O)NC2=NCCC2)c1)C1CCCCC1 | 0.665

Structure (SMILES) | B-score of Tl+ flux slope (higher = more flux/activation; lower = inhibition)
CCNC(=O)CCc1nc(-c2ccc(C)cc2)no1 | 0.371
COC(=O)CSc1nc(C2CC2)nc2ccccc12 | -0.171
CS(=O)(=O)N(CC(=O)Nc1ccc(Cl)c(Cl)c1)C1CCCCC1 | -0.64
O=C(CNC(=O)c1ccc(-c2ccccc2)cc1)OCc1ccc(Cl)cc1 | 0.889
CCCCN1CCNC1=S | -0.472
CC(OC(=O)c1ccccc1N1C(=O)C2C3CCC(C3)C2C1=O)C(=O)c1ccccc1 (stereo not drawn) | 0.138
CC(NC(=O)C(=O)Nc1nccs1)c1ccccc1 (stereo not drawn) | 2.74
CCC1(C)Cc2c(sc3nc(SC)[nH]c(=O)c23)CO1 (stereo not drawn) | 0.823
COc1ccc([N+](=O)[O-])cc1NC(=O)CCc1ccccc1 | -1.49
Cc1cccc(NC(=O)/C(=C\c2ccco2)NC(=O)c2ccccc2)c1 | 0.0694
Fc1ccc(Nc2nnns2)cc1 | -0.138
Cc1ccc(F)cc1NC(=O)N1CCCN(c2ccc(C(F)(F)F)cn2)CC1 | 0.46
O=[N+]([O-])c1ccc2c(c1)C(O)n1nc(-c3ccccc3)nc1S2 (stereo not drawn) | 0.824
Cc1ccc(N2C(=O)C(CC(=O)Nc3cccc(F)c3)N(CCc3ccncc3)C2=O)cc1 (stereo not drawn) | 1.48
COc1ccc(CCN2C(=O)CC(N3CCC(C(N)=O)CC3)C2=O)cc1OC (stereo not drawn) | 0.129
Cc1oc(-c2ccccc2F)nc1CS(=O)(=O)CC(=O)NCCCN(C)C1CCCCC1 | -0.282
Cc1noc(C)c1C(=O)OCC(=O)N1CCN(S(=O)(=O)c2ccc3ccccc3c2)CC1 | -0.121
CCOc1cccc(/C=N/N2C(=O)CSC2=S)c1O | 5.34 (active)
COc1ccc(-c2cn(-c3ccc(OC)cc3)c(=S)[nH]2)cc1 | 8.53 (active)
O=C(O)CCN(Cc1ccccc1)S(=O)(=O)c1c(Cl)cccc1Cl | -6.63 (active)
Cc1ccc2c(C)c(C(=O)N3CCC(N4CCC(C(=O)NC5CC5)CC4)CC3)oc2c1 | -1.04
O=C(O)C(F)(F)C(NCc1ccccc1)c1ccccc1 (stereo not drawn) | -0.106
CCCc1nc2sc3c(c2c(=O)n1NC(=O)CCCl)CCCC3 | -1.28
Cc1cc2c(=O)n(C)c(SCC(=O)c3cc4ccccc4o3)nc2s1 | 0.288
